Consider 21 molecules from PubChem BioAssay (NCATS).

Results filed as inconclusive are left out. A number with no mark means an inactive call. Activity calls are given as the source filed them. Calls come from the whole dose curve; as a rule, active = well fitted cell-killing curve with a large enough effect; inconclusive = small, poorly fitted or top-dose-only effect; inactive = flat fitted curve, though single readings scatter.
Potency is the fitted concentration of half-maximal effect.

The nature of the test: Cell Viability - LYMP2-022 (AID 987).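 For viability change, negative = cytotoxic: 0% = DMSO alone and full effect = tetraoctylammonium bromide at 92 µM.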 Note: nearly all actives have a fitted effect of over 55% in size. To be noted: LYMP2-022 lymphoblastoid cell viability; series mostly up to 92.2 µM; viability change, negative = cytotoxic: at the top concentration. The text has this: NIH Chemical Genomics Center [NCGC]
NIH Molecular Libraries Screening Centers Network [MLSCN]
National Institutes of Environmental Health Sciences [NIEHS]
National Toxicology Program [NTP]
We have developed a 1536-well cell-based assay for quantitative high throughput screening (qHTS) against a number of cell lines to determine in vitro cytotoxicity of small molecules. This particular assay uses a human lymphoblastoid cell line (LYMP2-022) purchased from Coriell Institute for Medical Research.
NCGC Assay Protocol Summary:
The CellTiter-Glo luminescent cell viability assay (Promega) is a homogeneous method to measure the number of viable cells in culture. The end point readout of this assay is based on quantitation of intracellular ATP, an indicator of metabolic activity, using the luciferase reaction. Luciferase catalyzes the oxidation of beetle Luciferin to oxyluciferin and light in the presence of ATP. The luminescent signal is proportional to amount of ATP present.
Using the CellTiter-Glo luminescent cell viability assay, the amount of cellular ATP was measured in the lymphoblastoid cell line with complete culture medium following compound treatment for 24 hours. The assay was performed in opaque white Kalypsys 1536-well plates. In the screen, tetraoctylammonium bromide was used as positive control. Library compounds were measured for their ability to cause acute toxicity in the cell line, as reflected by a decrease in intracellular ATP levels, in a concentration-dependent manner. […] AC50 values were determined from concentration-response data modeled with the standard Hill equation.
qHTS protocol for CellTiter Glo lymphoblastoid cellular assay
[Step] [Parameter] [Value] [Description]
1. Reagent; 5 uL; 2500 lymphoblastoid cells/well
2. Time; 5 hr; 37 C incubation
4. Controls; 23 nL; Tetraoctylammonium bromide 6.4pM to 92 uM
5. Time; 24 hr; 37 C incubation
6. Reagent; 5 uL; CellTiter Glo reagent
7. Time; 30 min; Room Temperature
8. Detection; Luminescence; Viewlux plate reader
Keywords: cell viability, cytotoxicity, lymphoblastoid cell line, luminescence, NTPHTS, NTPHTS_NCGC, NIEHS, DSSTox, MLSMR, MLSCN, NIH Roadmap, qHTS, NCGC
`O=C(Oc1ccccc1)c1ccccc1O`: the “viability change, negative = cytotoxic” value was -12.7%.
Turning to `CCCC(=O)c1cc(O)c(O)cc1O`, the “viability change, negative = cytotoxic” value is -28.8%.
On the same count and under the same terms, as for `C1=CC2C3C=CC(C3)C2C1` (stereo unspecified), the figure is -11.8%.
On to `CC(=O)OC/C=C(C)/C=C/C=C(C)/C=C/C1=C(C)CCCC1(C)C`, for which the Potency was 50.1 µM (active).
As for `Oc1ccccc1`, the “viability change, negative = cytotoxic” value is 2.86%.
On to `c1ccc2occc2c1`, for which the “viability change, negative = cytotoxic” value was -11.1%.
Take `CCCCC(CC)COC(=O)c1ccccc1C(=O)O` (stereo unspecified): the “viability change, negative = cytotoxic” value is 2.44%.
In the case of `O=C(c1ccccc1)c1ccccc1`, the “viability change, negative = cytotoxic” value is -15.3%.
As to `OCc1c[nH]c2ccccc12`, the “viability change, negative = cytotoxic” value was -18.6%.
With `Cc1ccc(O)cc1`, the “viability change, negative = cytotoxic” value was -17.2%.
Turning to `CC(C)(C)c1ccc(O)c(O)c1`, the Potency was 39.8 µM (active).
For the molecule `CC(C)(c1ccc(O)cc1)c1ccc(O)cc1`, the Potency result was “inactive”.
As to `Nc1cccc2c(N)cccc12`, the “viability change, negative = cytotoxic” value is -17%.
Turning to `COc1cc(C=O)ccc1O`, the “viability change, negative = cytotoxic” value is -10.4%.
Consider `CC(C)C(C)(C)C(C)(C)C(C)(C)S`, for which the “viability change, negative = cytotoxic” value was -10.5%.
Consider `CCCCCCCCCCCCCCCC[n+]1ccccc1`, for which the Potency was 12.6 µM (active).
Take `O=C(NO)c1ccccc1`: the “viability change, negative = cytotoxic” value was -6.56%.
`Nc1ccc(O)cc1`: the Potency is 25.1 µM (active).
Take `Brc1ccccc1-c1ccccc1`: the “viability change, negative = cytotoxic” value was -8.97%.
As to `Nc1c2ccccc2nc2ccccc12`, the Potency was 12.6 µM (active).
Take `Cc1cc(C(C)(C)C)c(O)c(C(C)(C)C)c1`: the “viability change, negative = cytotoxic” value is -3.83%.
